# In the library only some 5.9% were active in any assay of this set; here they are far more common.
# TrxR1 substrate = qHTS Assay for Substrates of Mammalian Selenoprotein Thioredoxin Reductase 1 (TrxR1): qHTS | purified TrxR1 substrate turnover, NADPH consumption readout | AID 588456, 2011 | hit rate 0.01% among 390,000 | Potency, µM (doses to about 114 µM), inactives show at the top dose activity change, negative = substrate turnover | Thioredoxin reductase 1, cytoplasmic (Rattus norvegicus), O89049; note: potency is the fitted concentration of half-maximal effect; nearly all actives have a fitted effect of over 50% in size
# Target sequence (O89049 whole entry, looked up): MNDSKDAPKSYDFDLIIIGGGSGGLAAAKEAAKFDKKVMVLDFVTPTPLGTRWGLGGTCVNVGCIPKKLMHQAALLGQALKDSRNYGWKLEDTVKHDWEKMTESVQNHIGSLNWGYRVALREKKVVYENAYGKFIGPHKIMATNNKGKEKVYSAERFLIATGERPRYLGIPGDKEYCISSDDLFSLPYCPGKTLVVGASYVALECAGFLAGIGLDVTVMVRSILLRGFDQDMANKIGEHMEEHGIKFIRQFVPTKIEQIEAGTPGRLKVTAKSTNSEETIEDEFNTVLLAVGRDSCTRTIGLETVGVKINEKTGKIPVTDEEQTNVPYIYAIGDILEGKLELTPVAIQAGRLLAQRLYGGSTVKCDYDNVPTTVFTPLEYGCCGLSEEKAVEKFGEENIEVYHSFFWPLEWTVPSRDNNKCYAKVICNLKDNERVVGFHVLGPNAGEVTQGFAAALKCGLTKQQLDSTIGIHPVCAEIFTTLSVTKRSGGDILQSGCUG
#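 Rat TrxR1, dispensed at 90 nM, was prereduced with 400 uM NADPH (final) for 5 min at ~22 deg C, then incubated with compound 15 min before 400 uM selenite. A first-read NADPH fluorescence drop versus no-compound background flagged substrates.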
# RORg inh = qHTS for inhibitors of ROR gamma transcriptional activity. hit rate 5.4% among 310,000. Nuclear receptor ROR-gamma (Mus musculus), P51450. Potency, µM (doses to about 53.6 µM), inactives show at the top dose activity change, negative = inhibition, most hits filed as inhibitors. Drosophila S2 Gal4-RORgamma UAS-luciferase reporter, 20 h; note: potency is the fitted concentration of half-maximal effect; nearly all actives have a fitted effect of over 60% in size
#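 Compounds are pin-transferred onto Drosophila Schneider cells expressing a copper-inducible Gal4–ROR gamma transactivation domain fusion. After 1 hr, copper sulfate is added to 700 uM final; luciferase is read 20 hr later.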
# VP16 counter = VP16 counterscreen qHTS for inhibitors of ROR gamma transcriptional activity | AID 2546, 2010 | Drosophila S2 Gal4-VP16 UAS-luciferase, luminescence, 20 h | hit rate 3.5% among 310,000 | Potency, µM (top dose mostly 53.6 µM), inactives show at the top dose activity, negative = inhibition, most hits filed as inhibitors;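 note: Gal4-VP16 expression switched on by copper sulfate through the metallothionein promoter; potency is the fitted concentration of half-maximal effect; nearly all actives have a fitted effect of over 50% in size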
# GALK inhibitor = qHTS Assay for Inhibitors of Human Galactokinase (GALK); hit rate 0.007% among 270,000; Potency, µM (top dose mostly 57.5 µM), for inactives: at the highest dose activity change, negative = inhibition, hits mostly inhibitors; Purified GALK, Kinase-Glo residual ATP luminescence; P51570; note: potency is the fitted concentration of half-maximal effect
#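 ATP-depletion format; final 35 uM ATP, 100 uM D-galactose, 5 nM enzyme; pH 8.0 HEPES/Mg2+ buffer; 60 min RT; luminescence read 10 min after detection reagent.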
# rTrxR1 inhibitor = qHTS Assay for Inhibitors of Mammalian Selenoprotein Thioredoxin Reductase 1 (TrxR1): qHTS. Potency, µM (doses to about 114 µM), for inactives: at the top dose activity change, negative = inhibition, most hits filed as inhibitors. Thioredoxin reductase 1, cytoplasmic (Rattus norvegicus), O89049. recombinant rTrxR1, NADPH fluorescence consumption, selenite substrate. hit rate 1% among 390,000; note: potency is the fitted concentration of half-maximal effect; nearly all actives have a fitted effect of over 65% in size
#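 Rat TrxR1 (90 nM in the dispensed reagent) was pre-reduced with 400 uM NADPH for 5 min at room temperature, then incubated with compound for 15 min. After 400 uM selenite was added, NADPH fluorescence (Ex 340/Em 450 nm) was followed for 8 min.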
# Coupling enz = qHTS Assay for Inhibitors of Fructose-1,6-bisphosphate Aldolase from Giardia Lamblia: Coupling assay counterscreen | coupling enzyme system counterscreen, AmpLite Red fluorescence | activity change, negative = inhibition, % at 58.2 µM, hits read low | hit rate 0.67% among 290,000; in the data active = activity change below about -30%
#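 Counterscreen lacking aldolase: glyceraldehyde-3-phosphate coupling-enzyme reagent preincubated 10 min at RT with compound (at 57.5 uM final), then substrate/coupling system with AmpLite Red added; fluorescence read at 525/598 nm after 20 min RT.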
# * marks the source's active call; other numbers are inactive results; ? = inconclusive; nt = no result given; [ ] = remark or other dose. Unless noted, calls come from the whole dose curve; as a rule, active = well fitted curve in the direction sought with a large enough effect; inconclusive = small, poorly fitted or top-dose-only effect, or another doubt; inactive = no such curve, though single readings can be large; an effect the other way counts as inactive or inconclusive. % is set by controls: 0 for no effect and ±100 for the full control effect.
SMILES,TrxR1 substrate,RORg inh,VP16 counter,GALK inhibitor,rTrxR1 inhibitor,Coupling enz
CCc1ccc(/C=N/NC(=S)NCCc2ccccc2)cc1,-8%,14µM*,?,-3%,-6%,1
O=C(NNc1nc2cc3c(cc2s1)OCCO3)c1ccc(F)cc1,2%,2.8µM*,?,3%,25%,4
FC(F)(F)c1ccc(-c2nc(=S)[nH][nH]2)cc1,0%,2.5µM*,-13%,nt,-6%,4
CCOC(=O)c1ccc(NC(=O)c2nc[nH]c2C(=O)N(CC)CC)cc1,16%[57.1 µM],11µM*,?,0%,31%[57.1 µM],3
CCOc1ccc2nc(NC(=O)c3ccoc3C)sc2c1,13%,?,11µM*,13%,-6%,-7
Cc1cc2nc3ccc(=[N+](C)C)cc-3sc2cc1N,-16%[57.1 µM],?,35µM*,13%,19%[57.1 µM],-42*
Cc1ccc(CN2CCN(C(=O)C3CCCO3)CC2)cc1 (stereo unspecified),13%,-5%,-2%,1%,13%,6
CN(C)CCCN(Cc1ccccc1)C(=S)Nc1ccc(SC(F)F)cc1,0%,-25%,12%,-2%,20%,0
Cc1csc(NC(=O)CSCC(=O)O)c1-c1nc2ccccc2s1,0%,-42%,8.9µM*,-2%,-13%,5
O=c1ccn(-c2cccc(C(F)(F)F)c2)nc1-c1ccn(-c2ccccc2)n1,-5%,17%,-28%,-3%,-3%,-38*
CCCCNC(=S)N/N=C1\C(=O)c2cccc3cccc1c23,-3%,?,?,0%,-2%,-3
CC(C)C[C@H](NC(=O)c1nc[nH]c1C(=O)N1CCc2ccccc2C1)C(=O)OC(C)(C)C,-11%,11µM*,?,4%,-5%,-10
CCOCCCNC(=O)c1cc2c(=O)n3cccc(C)c3nc2s1,137%,-1%,2%,-2%,?,-2
CC(=O)Nc1ccc(-c2csc(N/N=C(/C)c3ccccc3)n2)cc1,1%,-20%,16%,-2%,?,1
O=C(Nc1nccs1)c1ccc(COc2ccc(Cl)cc2)o1,-2%,13µM*,-29%,2%,-2%,-1
COc1cc2c(cc1OC)C(c1ccccc1OC(C)C)CC(=O)N2 (stereo unspecified),5%,-18%[1.91 µM],?,-5%,12%,0
O=C(Cn1nc2ccccc2n1)N/N=C/c1ccc(F)cc1,0%,24%,1%,1%,14%,1
CC(=O)NC(=S)c1c(N)n(Cc2ccccc2)c(=O)n(C)c1=O,nt,2.8µM*,2.8µM*,1%,nt,-7
CC(C)c1ccc(Cn2ccc3c4c(N)nc(NC5CC5)nc4ccc32)cc1,nt,16µM*,?,nt,nt,-9
CC(=O)C1=NOC2C(=O)N(c3ccccc3)C(=O)C12 (stereo unspecified),17%[57.1 µM],-7%,-6%,3%,1%[2.29 µM],-1
CC(=O)OC1C(=O)[C@@]2(C)C(O)CC3OC[C@]3(OC(C)=O)C2C(OC(=O)c2ccccc2)[C@]2(O)CC(OC(=O)C(O)C(NC(=O)c3ccccc3)c3ccccc3)C(C)=C1C2(C)C (stereo partly specified),nt,?,-7%,nt,nt,9
CC(C)n1c(CN2CCN(C)CC2)nc2c1c(=O)n(C)c(=O)n2C,9%,nt,nt,nt,14%,nt
O=S(=O)(Nc1c(S(=O)(=O)c2ccccc2)c2nc3ccccc3nc2n1C1CCCCC1)c1ccccc1,181%,-8%[10 µM],-19%,-5%,?,-53*
O=C1C2C3C=CC(C4CC34)C2C(=O)N1/N=C/c1ccc([N+](=O)[O-])o1 (stereo unspecified),-4%[57.1 µM],13µM*,10µM*,-1%,14µM*,-13
CC(C)(CCO)NC(=S)NC1CC2C=CC1C2 (stereo unspecified),2%[57.1 µM],?,?,1%,17%[57.1 µM],6
SMILES,TrxR1 substrate,RORg inh,VP16 counter,GALK inhibitor,rTrxR1 inhibitor,Coupling enz
Cc1nc2cc(NC(=O)Nc3nccs3)ccc2n1C,8%,?,10µM*,2%,5%,-2
C(=NOCCc1ccccc1)c1ccccn1,11%[57.1 µM],nt,nt,nt,0%[2.29 µM],nt
Cc1cccc(C)c1NC(=S)N(c1ccccc1)C(C)C,1%,-14%,-7%,0%,-17%,4
O=C(CCn1c(=S)[nH]c2ccccc2c1=O)NCCSCc1ccccc1,6%[57.1 µM],?,-6%,12%,22%[57.1 µM],-3
Cc1ccc2c(c1)nnn2C1CCN(CC(=O)Nc2ccccc2N2CCOCC2)CC1,13%,13%,-23%,-1%,37%,2
CC(=O)c1ccc(NC(=S)N(CCCN(C)C)Cc2ccccc2)cc1,-1%,18%,-11%,-1%,-5%,-5
Cc1ccc(-n2c(SCC(=O)NCC3CCCO3)nc3ccccc3c2=O)cc1C (stereo unspecified),1%[57.1 µM],nt,nt,nt,8%[57.1 µM],nt
Cc1ccc(CONC(=O)c2cccc(C)c2)cc1,4%,nt,nt,nt,30%,nt
COC(=O)c1ccc(CN2C(=O)C3CCCCC3C2=O)o1 (stereo unspecified),4%,2.8µM*,4.5µM*,1%,36%,-9
Cc1coc2cc3oc(=O)c4c(c3cc12)CCC4,nt,3%,13%,2%,nt,-2
COc1ccc(S(=O)(=O)NC2CCCCC2)cc1C(=O)N1CCCCC1,1%,-36%,6%,-3%,11%,nt
C=C(C)Cn1c(SCC)nc2ccccc2c1=O,1%,-13%,-9%,0%,-1%,1
COC(=O)C1=C(N)Oc2cc(C)n(CCCn3ccnc3)c(=O)c2C1c1cccc(Cl)c1 (stereo unspecified),-6%,1%,8%,-1%,11%,4
CCOC(=O)N1CCN(CCC(=O)c2ccc(Br)cc2)CC1,11%[57.1 µM],?,?,nt,1µM*,4
CCOC(=O)C1CCN(S(=O)(=O)c2c(C)[nH]c(=O)[nH]c2=O)CC1,11%,-3%[0.365 µM],nt,2%,5%[57.1 µM],1
O=C(/C=C/Nc1ccc(F)cc1Br)c1ccccc1,-7%,2.5µM*,7.1µM*,10%,7%,0
CCOc1ccccc1N(CC(=O)Nc1cc(OC)ccc1OC)S(=O)(=O)c1ccccc1,5%,-11%,-11%,1%,25%,1
CC(NC(=O)Nc1nnc(C(F)(F)F)s1)(C(F)(F)F)C(F)(F)F,5%[0.457 µM],5µM*,5.6µM*,-1%,-18%[57.1 µM],-11
CC1CCC(C(C)C)C(OC(=O)Cn2c(-c3ccccc3)[n+](C)c3ccccc32)C1 (stereo unspecified),-8%,?,6.3µM*,-1%,-15%,0

# Bioassay records: PubChem BioAssay, National Center for Advancing Translational Sciences (NCATS)
